From PubChem
Shown are actives, neighbours in structure and some others; about 3.4% of the full set was active somewhere.
EBV LMP1 NFkB: Epstein-Barr LMP1 NF-kappaB reporter inhibition; actives 0.69% (n = 350,000); LMP1-induced NF-kappaB luciferase reporter cells, luminescence; inhibition, % at 12.5 µM; in the data active means inhibition above about 41%
Shn3 inh set2: inhibitors of Schnurri-3 3'UTR reporter in osteoblasts. Clone20 osteoblast Shn3 3'UTR firefly luciferase, 24 h. inhibition, % at 12.5 µM. actives 0.52% (n = 360,000);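 active means mean inhibition of at least 75% with every replicate also reaching 75%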
TROY NFkB inh: TROY signaling inhibition | Q293 LMP1-TROYcd NF-kB luciferase reporter, 4 h | inhibition, % at 10 µM | actives 0.98% (n = 360,000) | AID 1347056;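 active means compounds whose plate-normalised and pattern-corrected inhibition of the luciferase reporter signal at the single screening dose is 50% or more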
HIF-2a block: HIF-2a inhibition. 786-0 RCC cells HIF-2a reporter, luciferase luminescence, overnight. inhibition, % at 18.8 µM. actives 0.72% (n = 360,000);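 active means inhibition of the luminescence signal of 40% or more relative to plate controls, in a single-dose primary screen at 18.75 µM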
MITF TRPM1 inh: reduces MITF-dependent TRPM1 promoter luciferase signal; SK-MEL-5 TRPM1 promoter luciferase, 24 h; inhibition, % at 12.5 µM; actives 0.83% (n = 330,000);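 active means mean inhibition across replicates of 60% or more, whatever share of single replicates reaches that level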
TWEAK Fn14 block: blocks TWEAK-Fn14 interaction in a reporter cell assay. TWEAK-stimulated Fn14 reporter cells, luciferase luminescence, 8 h. inhibition, % at 10 µM. AID 1159606. actives 2% (n = 360,000); in the data active means inhibition above about 50%
Large screens that a line does not name were inactive.

CCCC(=O)Nc1ccc(Sc2ccc([N+](=O)[O-])cc2)cc1	none
Cc1ccc(C(=O)c2coc3ccc(O)cc23)cc1	TWEAK Fn14 block 55.9
Cc1ccc(-c2csc(NC(=O)C3=COCCO3)n2)cc1	none
O=C(CSc1ccc(-c2nc3ccccc3[nH]2)cn1)Nc1ccc(S(=O)(=O)N2CCCC2)cc1	TWEAK Fn14 block 52
CC(C)(C)NC(=O)C1c2ccccc2OCC(=O)N1CCCN1CCOCC1 (stereo unspecified)	none (no result: EBV LMP1 NFkB, Shn3 inh set2, MITF TRPM1 inh)
COC(=O)[C@]12CCCCC=C1N(Cc1ccccc1)C(=O)[C@H](CC(=O)N1CCCCC1)C2	none (no result: EBV LMP1 NFkB, Shn3 inh set2, MITF TRPM1 inh)
CC(C)=CCC[C@H](C)C[C@@H]1CC2=C(C(=O)OC(C)(C)O2)[C@H](c2ccc(Cl)cc2)O1	none (no result: EBV LMP1 NFkB, MITF TRPM1 inh)
O=C(NC(=O)c1ccccc1O)c1ccc2c(c1)CCO2	TWEAK Fn14 block 54
O=C(/C=C/c1ccc([N+](=O)[O-])cc1)NCc1ccccn1	none
CCCS(=O)(=O)NC(=O)C1(C)CCN(C(=O)c2ccc(F)c(C)c2)C1 (stereo unspecified)	none (no result: EBV LMP1 NFkB, MITF TRPM1 inh)
COc1ccc(S(=O)(=O)Nc2cc(SCC(=O)O)c(O)c3ccccc23)cc1	TROY NFkB inh 51, MITF TRPM1 inh 68, TWEAK Fn14 block 93
N#Cc1ccc(C#Cc2ccc3oc4ccccc4c(=O)c3c2)cc1	none
NC(=O)c1ncn([C@@H]2O[C@H](CNCc3ccc(OCC(=O)Nc4ccccn4)cc3)[C@@H](O)[C@H]2O)n1	none
COc1ccc(C)cc1/C=C/C(=O)N1CCN(S(=O)(=O)c2cccs2)CC1	none (no result: MITF TRPM1 inh)
CC(=O)c1c(C)[nH]c(C(=O)Nc2ccc(Cl)c(S(=O)(=O)N(C)C)c2)c1C	none
Cc1cc2nc3c(=O)[nH]c(=S)[nH]c3nc2cc1NC(=O)C(F)(F)F	none
CCCC(C)C(=O)Nc1ccc2c(c1)OCCO2 (stereo unspecified)	TWEAK Fn14 block 53
CC(=O)c1ccc(NC(=O)CC(C)S(=O)(=O)c2ccc3c(c2)CCN3C(C)=O)cc1 (stereo unspecified)	none
Cn1c(N=Nc2ccc(N3CCOCC3)cc2)[n+](C)c2ccccc21	TROY NFkB inh 69.8
Cc1ccccc1CC(=O)NCc1cccnc1	EBV LMP1 NFkB 66.8
O=C(NCC(=O)N1CCCC(C(F)(F)F)C1)c1cccs1 (stereo unspecified)	none
Cc1cc(-c2nnc(SCC(=O)Nc3ccccc3C(F)(F)F)o2)c(C)n1-c1ccccc1	TROY NFkB inh 70, TWEAK Fn14 block 92 (no result: Shn3 inh set2)
COC(=O)c1ccc(=O)n(Cc2ccco2)c1	none
Cc1ccc(S(=O)(=O)N2CCCCC2)cc1NC(=O)CCc1nc2ccccc2c(=O)[nH]1	none
CN(C)S(=O)(=O)c1cccc(NC(=O)COc2ccccc2C(=O)Nc2ccccc2)c1	TWEAK Fn14 block 51 (no result: MITF TRPM1 inh)
O=C(NCC1CC1(Cl)Cl)Nc1ccc(Cl)c(Cl)c1 (stereo unspecified)	TROY NFkB inh 53
CCOc1ccc(NC(=O)CSc2nnc(-c3ccccc3)n2N)cc1	none
CCN1CCN(/C=N/c2nc3c(s2)CCCC3)CC1	EBV LMP1 NFkB 55, TROY NFkB inh 86, MITF TRPM1 inh inconclusive, TWEAK Fn14 block 96
Clc1ccc(-n2ncc3c(NCCN4CCOCC4)ncnc32)cc1	TROY NFkB inh 67.0, TWEAK Fn14 block 83.0
CCOc1ccc(NC(=O)c2cnsn2)cc1	EBV LMP1 NFkB 56, TWEAK Fn14 block 57
CCCNC(=O)c1ccccc1NS(=O)(=O)c1ccc(OC)c(OC)c1	none
O=C(N/N=C/c1ccccc1)c1[nH]c2ccc(Br)cc2c1-c1ccccc1	MITF TRPM1 inh 74
C=CCn1c(CSCc2ccc(C)cc2)nnc1SCC(=O)NCc1ccccc1	TWEAK Fn14 block 74 (no result: TROY NFkB inh)
CCn1c(C)nc2cc(C(=O)N/N=C/c3cccc(O)c3O)ccc21	Shn3 inh set2 90.5
COc1ccc2c(c1)CC/C(=C\c1ccc(OC)c(Cn3cccn3)c1)C2=O	TWEAK Fn14 block 59
CC(=O)N1c2ccc(S(=O)(=O)N3CCC(C(=O)Nc4cccc(C(F)(F)F)c4)CC3)cc2CC1C (stereo unspecified)	Shn3 inh set2 92.7 (no result: EBV LMP1 NFkB)
CC(=O)N1c2ccc(S(=O)(=O)N3CCC(C(=O)N4CCN(c5cc(Cl)ccc5C)CC4)CC3)cc2CC1C (stereo unspecified)	Shn3 inh set2 89.1
CC(=O)C1=C(C)NC(SCC(=O)c2ccc(Cl)c(Cl)c2)=C(C#N)C1c1ccco1 (stereo unspecified)	none
